These results are taken from PubChem BioAssay AID686978 (National Center for Advancing Translational Sciences (NCATS), 2013).

Among all 420,000 compounds or so, about 64,000 (15%) were called active. Inconclusive results (about 27%) are left out. Calls follow the shape of the dose curve; as a rule, active = well fitted inhibition curve with a large enough effect; inconclusive = small, poorly fitted or top-dose-only effect; inactive = flat fitted curve, though single readings scatter. Not all results are given here. Where a call stands in place of a potency, no number is given.
Potency is read from the fitted curve at half-maximal effect.

This assay can be described thus: qHTS for Inhibitors of human tyrosyl-DNA phosphodiesterase 1 (TDP1): qHTS in cells in absence of CPT. Also: nearly all actives have a fitted effect of over 55% in size. The following applies: DT40 Tdp1-/- hTDP1 cells, no CPT, ATP luminescence, 48 h; activity change, negative = growth inhibition: at 46.2 µM (top of the series). The gist of the method: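 Seeded 400 DT40-hTDP1 cells/well (vehicle DMSO, no 20 nM CPT); pinned compounds; ≥48 hr at 37 °C; CellTiter-Glo luminescence as viability measure.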
Consider `COc1ccc(NC(=O)COc2ccc(C(=O)OCC(=O)N(C)C3CCS(=O)(=O)C3)cc2OC)cc1` (configuration not stated), for which the Potency result is “inactive”.

Turning to `O=c1ccn([C@@H]2O[C@H](CNS(=O)(=O)c3cc4ccccc4s3)[C@@H](O)[C@H]2O)c(=O)[nH]1`, the Potency result was “inactive”.

In the case of `O=C(NCCN1CCN(Cc2ccccc2)CC1)c1cc2c(=O)[nH]c3ccccc3c2s1`, the Potency was 25.9 µM (active).

On to `COc1ccc(-c2ccc(C(=O)NC(C)C)c3occc23)c(C)c1`, for which the Potency was 16.4 µM (active).

As for `CC(C)Oc1ccc(C(=O)NCC(=O)Nc2ccc3c(c2)CCC3)cc1`, the Potency result was “inactive”.

As to `O=C(C[C@H]1C/C=C\C[C@@H](NC(=O)OCC2c3ccccc3-c3ccccc32)C(=O)O[C@@H](c2ccccc2)CNC1=O)N[C@H](CO)Cc1ccccc1`, the Potency is 18.4 µM (active).

For `CCC(C)(C)c1ccc(Oc2ccc(NC(=O)COC(=O)C3=COCCO3)cc2)cc1`, the Potency was 25.9 µM (active).

Consider `CCCCn1c(N)c(N(CC(C)C)C(=O)CN(C)S(=O)(=O)c2ccc(F)cc2)c(=O)[nH]c1=O`, for which the Potency result was “inactive”.

Regarding `Cc1c(C(=O)CN2CCOCC2)[nH]c2ccccc12`, the Potency result is “inactive”.

Take `O=C(CSc1nc2c(cnn2-c2ccc(F)cc2)c(=O)[nH]1)N1CCCCCC1`: the Potency result was “inactive”.

As for `CCOC(=O)c1nn(-c2ccccc2F)c2nc(Nc3ccccc3)cc(=O)n12`, the Potency result is “inactive”.

Regarding `Cn1c(=O)cc(SCC(=O)N2CCCC2)c2cc(Cl)ccc21`, the Potency entry was “inactive”.

Turning to `CCCn1nnnc1NCc1ccc(OC)cc1`, the Potency entry was “inactive”.

Take `C[C@H](NS(=O)(=O)c1ccc(Cl)cc1)C(=O)OCC(=O)N1CCOCC1`: the Potency entry is “inactive”.

Turning to `CCOc1ccc(NC(=O)c2ccc(NC(=O)C3CCCO3)cc2)cc1` (configuration not stated), the Potency entry was “inactive”.

Regarding `Cc1ccc(OCc2nnc(NC(=O)OCC(C)C)s2)cc1`, the Potency result is “inactive”.

On to `CCC(=O)c1ccc(OC(=O)/C=C/c2cc(OC)c(OC)c(OC)c2)cc1`, for which the Potency result is “inactive”.

Turning to `Cc1c(C=O)n(C)n(-c2ccccc2)c1=O`, the Potency entry is “inactive”.

On to `CN1CCN(Cc2nc3cc(NC(=O)COc4ccc([N+](=O)[O-])cc4)ccc3n2C)CC1`, for which the Potency result was “inactive”.

Take `Cc1nnsc1S(=O)(=O)Cc1ccccc1Cl`: the Potency result was “inactive”.

On to `CCOC(=O)/C=c1\s/c(=C\c2ccc(C#N)cc2)c(=O)n1CC(=O)Nc1cccc(C)c1C`, for which the Potency is 5.17 µM (active).

`CC1CCN(CCCNC(=O)CN2C(=O)CSc3ccc(S(=O)(=O)N4CCCCC4)cc32)CC1`: the Potency entry was “inactive”.

Turning to `O=C(NCCCn1ccnc1)c1cc(-c2ccccc2)on1`, the Potency is 7.31 µM (active).

In the case of `O=C(Nc1cc(C(F)(F)F)ccc1Cl)c1cc2nc(-c3ccc4c(c3)OCO4)cc(C(F)(F)F)n2n1`, the Potency entry was “inactive”.

As for `CSc1nnc(-c2ccc(C(F)(F)F)cn2)o1`, the Potency entry is “inactive”.

Take `O=C(NC1(C(F)(F)F)N=C2SCCN2C1=O)c1ccco1` (configuration not stated): the Potency result is “inactive”.

For the compound `Cc1cc(NC(=O)c2cc3ccccc3o2)no1`, the Potency entry is “inactive”.

For `Cc1noc(NS(=O)(=O)c2ccc(N/C=C/C(=O)c3ccccc3)cc2)c1C`, the Potency entry is “inactive”.

On to `COc1ccc(Cc2nnc(NC(=O)c3ccc(OC)cc3OC)s2)cc1`, for which the Potency result is “inactive”.

In the case of `COc1ccccc1N1CC(C(=O)Nc2ccc(S(=O)(=O)N3CCOCC3)cc2)CC1=O` (configuration not stated), the Potency result was “inactive”.

Regarding `CCN(CC)S(=O)(=O)c1ccc(N2CCOCC2)c(C(=O)O)c1`, the Potency result was “inactive”.

Turning to `O=C(Nc1cccc(OCC(=O)N2CCOCC2)c1)C1CCCCC1`, the Potency result is “inactive”.

For `O=c1c2cc3c(=O)n(CC4CCCO4)c(=O)c3cc2c(=O)n1CC1CCCO1` (configuration not stated), the Potency entry is “inactive”.

Consider `OC(COc1ccc2ccccc2c1)CN1CCOCC1` (configuration not stated), for which the Potency entry is “inactive”.

`O=C(Nc1ccc(N2CCOCC2)cc1)c1ccc2c(c1)OCO2`: the Potency result was “inactive”.

Consider `COc1ccc(C(CNC(=O)c2cccnc2SC)N2CCOCC2)cc1` (configuration not stated), for which the Potency entry is “inactive”.

For the compound `CC(C)CCn1cnc2c1c(=O)n(CC(=O)NC(N)=O)c(=O)n2Cc1ccccc1`, the Potency result was “inactive”.

As for `CN(C)CCCn1c(SCCN2C(=O)c3ccccc3C2=O)nc2ccccc2c1=O`, the Potency entry was “inactive”.

As for `O=c1ccn(Cc2ccccc2Cl)cc1`, the Potency result was “inactive”.

In the case of `CC(NC(=S)Nc1ccc(OC(F)F)cc1)c1ccc(F)cc1` (configuration not stated), the Potency was 16.4 µM (active).

Regarding `COc1cc(C(=O)N/C(=C\c2cn(C)c3ccccc23)C(=O)N2CCOCC2)cc(OC)c1OC`, the Potency entry was “inactive”.

As to `O=C(NNC(=O)c1ccc(-c2ccccc2)cc1)Nc1ccccc1`, the Potency entry was “inactive”.

Take `S=c1[nH]nc(-c2ccncc2)n1/N=C/c1ccccc1Cl`: the Potency result is “inactive”.

Consider `CN(C)c1ccc(/C=C/c2sc3ccccc3[n+]2CCCCBr)cc1`, for which the Potency is 0.316 µM (active).

Regarding `CCOC(=O)N1CCN(S(=O)(=O)c2ccc(C(=O)Nc3ccc(F)cc3F)cc2)CC1`, the Potency was 1.64 µM (active).

Consider `COc1ccccc1N(CC(=O)Nc1ccccc1C(=O)N1CCCC1)S(C)(=O)=O`, for which the Potency entry is “inactive”.

In the case of `Cc1ccc(Cn2c(CCCNC(=O)C3CCCCC3)nc3ccccc32)cc1`, the Potency was 20.6 µM (active).

Regarding `CCC(C)[C@H](NC(=O)N1CCn2c1nc1ccccc12)C(=O)NCc1ccc(OC)cc1` (some centres not stated), the Potency was 16.4 µM (active).

On to `COc1cccc(-c2cc(NC(C)=O)c3ncc(-c4cccc(C(C)=O)c4)n3c2)c1`, for which the Potency is 23.1 µM (active).

For `Cc1c(S(=O)(=O)N2CC(C)CC(C)C2)c(=O)n(C)c(=O)n1C` (configuration not stated), the Potency result was “inactive”.

`CN1CCN(C(=O)C2=C[C@H](c3ccc4c(c3)OCO4)C[C@H](OCc3ccc(CO)cc3)O2)CC1`: the Potency result was “inactive”.

Turning to `Cc1ccc2nsnc2c1NC(=O)c1ccccc1[N+](=O)[O-]`, the Potency result was “inactive”.

Take `COc1ccc(S(=O)(=O)N2CCN(C(=S)NCC3CCCO3)CC2)cc1OC` (configuration not stated): the Potency entry is “inactive”.

For `CC(NC(=O)COc1cccnc1[N+](=O)[O-])c1ccc(Cl)cc1Cl` (configuration not stated), the Potency entry was “inactive”.

Regarding `CCOc1ccc(CCNC(=O)CN2C(=O)NC3(CCc4ccccc43)C2=O)cc1OCC` (configuration not stated), the Potency result was “inactive”.

Take `Cc1cc(OC(C)C(=O)Nc2sc3c(c2C(N)=O)CCCC3)ccc1Cl` (configuration not stated): the Potency result is “inactive”.

Take `COc1ccc(/C=C/CN2CCN(Cc3ccc(C)cc3)C(CCO)C2)cc1` (configuration not stated): the Potency result is “inactive”.

Consider `COc1ccc(C(C(=O)NC2CCCCC2)N(C(=O)CCl)c2ccccc2Cl)cc1` (configuration not stated), for which the Potency was 14.6 µM (active).

In the case of `Cc1ccc(S(=O)(=O)N[C@@H](Cc2ccccc2)C(=O)N2CCC(C(=O)N[C@H](C(=O)O)C(C)O)CC2)cc1` (some centres not stated), the Potency result is “inactive”.

As for `Cc1ccc2c(c1)c1ncn(Cc3ccc(F)cc3)c(=O)c1n2C`, the Potency result is “inactive”.

In the case of `CCOC(=O)N1CCN(Cc2nnc(-c3ccccc3Cl)o2)CC1`, the Potency entry is “inactive”.

Regarding `OCCN1CCN(c2nnc(-c3ccccc3)c3ccccc23)CC1`, the Potency entry was “inactive”.

In the case of `CC(C)N(c1ccccc1)c1ncnc(NCCC(=O)O)c1[N+](=O)[O-]`, the Potency result is “inactive”.

In the case of `Cc1nnc2sc(-c3ccco3)nn12`, the Potency entry is “inactive”.

Consider `c1ccc2c(Nc3ccncc3)nc(-c3ccc4c(c3)OCO4)nc2c1`, for which the Potency is 14.6 µM (active).

Take `Cc1cccc(C)c1NC(=O)N1CC(C)OC(C)C1` (configuration not stated): the Potency entry is “inactive”.

Take `O=C(Oc1cccnc1)c1cc2ccccc2oc1=O`: the Potency result is “inactive”.

Regarding `C=CC1=C(C(=O)O)N2C(=O)[C@@H](NC(=O)/C(=N/OCC(=O)O)c3csc(N)n3)[C@H]2SC1`, the Potency result was “inactive”.

Turning to `Cc1ccc(C(=O)NNC(=O)CSc2nnc3ccccn23)cc1`, the Potency result is “inactive”.

Consider `CSc1ncccc1C(=O)N1CCCC(CCC(=O)NCc2ccccc2F)C1` (configuration not stated), for which the Potency result was “inactive”.

Consider `C#CCOCCOCCOCCNc1nc(N2CCN(C(=O)C([C@@H](C)CC)n3cc(C(N)COC(=O)C(F)(F)F)nn3)CC2)nc(N2CCN(C(=O)[C@H](Cc3ccc(O)cc3)n3cc(C(N)[C@H](C)CC)nn3)CC2)n1` (some centres not stated), for which the Potency result was “inactive”.

On to `O=[N+]([O-])/C=C1\CCCCCN1`, for which the Potency entry was “inactive”.

In the case of `Cc1ccc(C(=O)OCc2nc(N)nc(Nc3ccccc3C)n2)cc1`, the Potency result was “inactive”.

As to `O=C(COC(=O)c1cccnc1Cl)NC12CC3CC(CC(C3)C1)C2`, the Potency result is “inactive”.

On to `Cc1cc(/C=N/NC(=O)c2cccnc2)c(C)n1CC(C)C`, for which the Potency entry was “inactive”.

As to `CCOc1ccc2nc(N(CCN(C)C)C(=O)c3ccc4ccccc4c3)sc2c1`, the Potency result is “inactive”.

For the compound `O=C(Nc1c(C(=O)N2CCN(c3ccc(F)cc3)CC2)oc2ccccc12)c1ccco1`, the Potency is 18.4 µM (active).

Consider `C=CCNC(=O)C12CC3CC(C1)CC(C(=O)NCC=C)(C3)C2`, for which the Potency result is “inactive”.

As to `CSc1ccc(S(=O)(=O)NC2CCCCC2)cc1`, the Potency result is “inactive”.

In the case of `Nc1cccc2c1C(=O)N(Cc1nnc(-c3ccccc3Br)o1)C2=O`, the Potency entry was “inactive”.

Turning to `CCCc1nc2c([nH]1)C(c1cccnc1)C(C#N)=C(N)O2` (configuration not stated), the Potency entry is “inactive”.

Regarding `COc1ccc(C(=O)Nc2ccc(S(=O)(=O)Nc3onc(C)c3C)cc2)cc1OC`, the Potency result was “inactive”.

Take `CCCCCCCCCCCC(=O)O`: the Potency entry was “inactive”.

Turning to `C/C(=N\NC(=O)c1cccnc1)c1ccc(-n2ccnc2)cc1`, the Potency result was “inactive”.

As for `COc1ccc(C(C#N)Nc2ccc(C)cc2)cc1` (configuration not stated), the Potency result was “inactive”.

For the compound `CCOc1ccc(CNC(=O)Cn2cc3c(n2)-c2c(oc(C(=O)N4CCCC4)c2C)CC3)cc1`, the Potency was 20.6 µM (active).

Take `C=CCn1c(=S)[nH]c2nc3c(cc2c1=O)COC(C)(C)C3`: the Potency entry was “inactive”.

Take `CCn1ccnc1CN1CCCC(C(=O)c2ccc3c4c(cccc24)CC3)C1` (configuration not stated): the Potency was 4.61 µM (active).

As to `Cc1ccc(NC(=O)c2cc([N+](=O)[O-])ccc2Cl)c(O)c1`, the Potency entry was “inactive”.

In the case of `COc1ccccc1-c1cc(C(F)(F)F)nc(S(=O)(=O)CCCC(=O)Nc2cc(C)ccc2O)n1`, the Potency entry is “inactive”.

For `O=C(O)/C=C/c1cn(Cc2ccccc2)nc1-c1cccs1`, the Potency result was “inactive”.

Turning to `CN(c1ccccc1)S(=O)(=O)c1ccc(Cl)c(C(=O)NCCc2c[nH]c3ccccc23)c1`, the Potency is 8.2 µM (active).

Consider `COc1cc(/C=C/C2=CC(C)(C)NC(=S)N2)cc(OC)c1OC`, for which the Potency entry is “inactive”.

Regarding `Cn1c(N)c(C(=O)COC(=O)c2ccccc2NCc2ccco2)c(=O)n(C)c1=O`, the Potency result was “inactive”.

For `Cc1ccccc1Nc1nc(N)nc(CSc2nnc3ccccn23)n1`, the Potency entry was “inactive”.

Regarding `Cc1ccc(N(CCC(=O)O)S(=O)(=O)c2cccc(C(F)(F)F)c2)cc1`, the Potency result is “inactive”.

For `COc1cc2ccccc2cc1C(=O)N(CCN(C)C)c1nc2c(F)cccc2s1`, the Potency entry is “inactive”.

Consider `C=CCN1CCN(c2ccncc2S(=O)(=O)N2CCN(C)CC2)CC1`, for which the Potency result is “inactive”.

Consider `Cc1ccccc1Nc1nnc(SCC(=O)c2cc3ccccc3o2)s1`, for which the Potency entry is “inactive”.

On to `O=C(COc1ccccc1)Nc1nonc1NC(=O)COc1ccccc1`, for which the Potency entry was “inactive”.

Consider `COc1ccc([C@H]2CC(=O)C=C(c3ccc(OC(F)(F)F)cc3)C2)cc1OC`, for which the Potency was 16.4 µM (active).

Turning to `CC1=NOC(=O)/C1=C\c1ccccc1`, the Potency result is “inactive”.

In the case of `CCc1ccc(C(CNc2nc(C(F)(F)F)nc3ccccc23)N(C)C)cc1` (configuration not stated), the Potency is 18.4 µM (active).

For the compound `COc1ccc(S(=O)(=O)N2CCOCC2)cc1NC(=O)Cc1coc2cc(C)ccc12`, the Potency result is “inactive”.

As to `Cc1ccccc1NC(=O)Cn1c(=O)n(Cc2ccco2)c(=O)c2ccc(C(=O)NC3CCCC3)cc21`, the Potency entry was “inactive”.

Turning to `O=C(NCc1ccncc1)C(=O)NCc1ccco1`, the Potency result was “inactive”.

As for `COc1ccc(C(=O)NNC(=O)c2cnccn2)cc1[N+](=O)[O-]`, the Potency result is “inactive”.
